# From PubChem BioAssay (Tox21)
# Where “and” joins values, the source holds several entries; their conditions need not be identical. Identical values can stand only once. Results filed as inconclusive are left out. Where a call stands in place of a potency, no number is given. Some compounds were tested as several samples or in several runs, with calls that do not always agree. Calls of active or inactive are those of the source. The call rests on the fitted dose curve; in most records, active means well fitted curve in the direction sought with a large enough effect in the repeat runs; inconclusive means weak or mixed curves; inactive means no such curve, though single readings can be large; an effect the other way counts as inactive or inconclusive.
# Experiments:
# [1] = A CellTox Green Cytotoxicity Assay to monitor cytotoxicity in HEK293 cells - 32 hour (AID 1224881); further: nearly all actives have a fitted effect of over 40% in size; further: potency means the concentration at half of the fitted maximal effect
# Method in brief: (§1)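 HEK293 cells, 600/well, were preincubated 5 hours and then exposed to compounds at 37 C for up to 40 hours. A cell-impermeant cyanine dye staining dead-cell DNA was read by fluorescence at 0, 8, 16, 24, 32 and 40 h time points.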
# [2] = A CellTox Green Cytotoxicity Assay to monitor cytotoxicity in HepG2 cells - 0 hour (AID 1224882); further: nearly all actives have a fitted effect of over 35% in size; further: potency means the concentration at half of the fitted maximal effect
# Method in brief: (§2)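 HepG2 cells, 600/well, preincubated 5 h with CellTox Green dye, then exposed to Tox21 compounds in DMSO at 37 C for up to 40 h. Dead-cell DNA fluorescence read at the indicated time point.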
# [3] = A CellTox Green Cytotoxicity Assay to monitor cytotoxicity in HEK293 cells - 8 hour (AID 1224884); further: nearly all actives have a fitted effect of over 35% in size; further: potency means the concentration at half of the fitted maximal effect
# Method in brief: as §1
# [4] = qHTS RealTime-Glo MT Cell Viability Assay in HepG2 cells - 16 hour (AID 1224885); further: nearly all actives have a fitted effect of over 50% in size; further: potency means the concentration at half of the fitted maximal effect
# Method in brief: (§3)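 Cells + NanoLuc/prosubstrate dispensed (600 cells/well) → 5 h at 37 C/5% CO2 → compounds in DMSO transferred → 40 h incubation at 37 C, luminescence read at 0, 8, 16, 24, 32, 40 h.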
# [5] = qHTS RealTime-Glo MT Cell Viability Assay in HEK293 cells - 8 hour (AID 1224887); further: nearly all actives have a fitted effect of over 50% in size; further: potency means the concentration at half of the fitted maximal effect
# Method in brief: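 600 cells/well were plated with the nonlytic NanoLuc/prosubstrate reagent, pre-incubated 5 h, then given 23 nL of compound in DMSO. Incubation at 37 C for 40 h, with luminescence from viable-cell-reduced substrate read repeatedly from 0 h.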
# [6] = A CellTox Green Cytotoxicity Assay to monitor cytotoxicity in HEK293 cells - 16 hour (AID 1224888); further: nearly all actives have a fitted effect of over 35% in size; further: potency means the concentration at half of the fitted maximal effect
# Method in brief: as §1
# [7] = A CellTox Green Cytotoxicity Assay to monitor cytotoxicity in HepG2 cells - 32 hour (AID 1224883); further: nearly all actives have a fitted effect of over 50% in size; further: potency means the concentration at half of the fitted maximal effect
# Method in brief: as §2
# [8] = qHTS RealTime-Glo MT Cell Viability Assay in HepG2 cells - 0 hour (AID 1224889); further: nearly all actives have a fitted effect of over 50% in size
# Method in brief: as §3
# [9] = A CellTox Green Cytotoxicity Assay to monitor cytotoxicity in HepG2 cells - 8 hour (AID 1224890); further: nearly all actives have a fitted effect of over 45% in size; further: potency means the concentration at half of the fitted maximal effect
# Method in brief: as §2
# [10] = qHTS RealTime-Glo MT Cell Viability Assay in HEK293 cells - 24 hour (AID 1224886); further: nearly all actives have a fitted effect of over 50% in size; further: potency means the concentration at half of the fitted maximal effect
# Method in brief: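 Tox21 10K qHTS, HEK293, 600 cells/well, RealTime-Glo reagent co-dispensed with cells; 5 h preincubation, compound by pintool, 37 C, luminescence at 0–40 h.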
SMILES,Potency [1],Potency [2],Potency [3],Potency [4],Potency [5],Potency [6],Potency [7],Potency [8],Potency [9],Potency [10]
COc1ccc(O)c(C(C)(C)C)c1,inactive,inactive,inactive,inactive,inactive,inactive,,,,
CC(C)(c1ccc(OCC2CO2)cc1)c1ccc(OCC2CO2)cc1 (centres undefined),inactive,inactive,inactive,inactive,inactive,inactive,inactive,inactive,inactive,
CC(C)(O)C(=O)Nc1ccc([N+](=O)[O-])c(C(F)(F)F)c1,inactive,inactive,inactive,inactive,25.1 µM (active),inactive,inactive,inactive,,
C[C@]12CC[C@H]3[C@@H](CCC4=CC(=O)CC[C@@H]43)[C@@H]1CC[C@@H]2O,inactive,inactive,inactive,inactive,inactive,inactive,inactive,,inactive,
CC(C)CON=O,inactive,inactive,inactive,inactive,inactive,inactive,inactive,inactive,inactive,
CCCCOCCOC(C)=O,inactive,inactive,inactive,inactive,inactive,inactive,inactive,inactive,inactive,
O=[N+]([O-])c1ccc(Cl)c([N+](=O)[O-])c1,19.8 µM (active) and 24.5 µM (active),inactive,inactive,39.5 µM (active) and 17.4 µM (active),14 µM (active) and 17.4 µM (active),inactive,35.2 µM (active) and 24.5 µM (active),inactive,61.7 µM (active),
COc1ccc(C=O)cc1OC,inactive,inactive,inactive,inactive,inactive,inactive,inactive,inactive,inactive,
O=P(OCCCl)(OCCCl)OCCCl,inactive,inactive,inactive,inactive,inactive,inactive,inactive,inactive,inactive,
OC(c1ccc(Cl)cc1)(c1cncnc1)c1ccccc1Cl (centres undefined),25 µM (active) and inactive,inactive,inactive,39.6 µM (active),22.3 µM (active),,17.7 µM (active) and inactive,,inactive,
Cc1cccc(N=Nc2ccc(N(C)C)cc2)c1,inactive,inactive,inactive,inactive,,inactive,inactive,inactive,,
Clc1cccc(C(Cl)(Cl)Cl)n1,inactive,inactive,inactive,inactive,inactive,inactive,54.5 µM (active),inactive,inactive,
C[N+](C)(C)CC(=O)O,inactive,inactive,inactive,inactive,inactive,inactive,inactive,inactive,,
Oc1ccc(Cl)cc1Cl,inactive,inactive,inactive,inactive,inactive,inactive,inactive,,inactive,
CNC(=S)S,inactive,inactive,inactive,inactive,inactive,inactive,inactive,inactive,inactive,
CNC(=O)CSP(=S)(OC)OC,inactive,inactive,inactive,inactive,inactive,inactive,inactive,,inactive,
Cc1ccc(N=CN(C)C=Nc2ccc(C)cc2C)c(C)c1,inactive,inactive,inactive,inactive,inactive,inactive,43.6 µM (active) and inactive,inactive,,
[Cl-].[Cl-].[Cl-].[Fe+3],inactive,inactive,inactive,inactive,inactive,inactive,inactive,inactive,inactive,
CC(C)(c1ccccc1)c1ccc(O)c(C(C)(C)c2ccccc2)c1,38.5 µM (active) and 43.6 µM (active),inactive,inactive,54.4 µM (active) and 43.6 µM (active),21.7 µM (active) and 30.9 µM (active),43.2 µM (active),48.5 µM (active) and 43.6 µM (active),inactive,48.5 µM (active) and 49 µM (active),
CCCCC(C#N)(Cn1cncn1)c1ccc(Cl)cc1 (centres undefined),inactive,inactive,inactive,inactive,inactive,inactive,,inactive,inactive,
CC(C)COC(=O)c1ccccc1C(=O)OCC(C)C,inactive,inactive,inactive,inactive,inactive,inactive,inactive,inactive,,
CSc1nc(NC(C)C)nc(NC(C)C)n1,inactive,inactive,inactive,inactive,inactive,inactive,inactive,,inactive,
CCCCCCCCCC(CC)c1ccc(S(=O)(=O)O)cc1 (centres undefined),,inactive,,inactive,inactive,,54.9 µM (active) and 21.3 µM (active) and 38.9 µM (active),inactive,,44.1 µM (active) and inactive
COC(=O)Nc1nc2ccccc2[nH]1,inactive,inactive,inactive,inactive,inactive,inactive,6.17 µM (active) and inactive,,inactive,
c1ccc(C2CO2)cc1 (centres undefined),inactive,inactive,,inactive,inactive,inactive,inactive,inactive,inactive,inactive
Cl,inactive,inactive,inactive,inactive,inactive,inactive,inactive,inactive,inactive,
CC1CC(=O)O1 (centres undefined),inactive,inactive,inactive,inactive,inactive,inactive,inactive,,inactive,
CCOP(=S)(OCC)SCSC(C)(C)C,inactive,inactive,inactive,inactive,inactive,inactive,inactive,inactive,inactive,
CCCCCCCCCCCCCl,inactive and 19.5 µM (active),inactive and 19.5 µM (active),inactive and 19.5 µM (active),inactive,inactive,,inactive and 12.3 µM (active),inactive,inactive and 12.3 µM (active),
